Screens from PubChem BioAssay.
D1 antag = human D1 dopamine receptor antagonism; P21728; HEK293 TREx D1 cells, calcium flux, dopamine EC80; stronger effect = lower value; activity change, negative = inhibition, % at 10 µM; hit rate 3.2% among 360,000; AID 504652; in the data active = activity change below about -30%; also: % is scaled to controls: 0 for no effect and ±100 for the full control effect
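Calcium flux readout: force-coupled, inducible Hek293 Trex D1 line, cells induced overnight at 30 C with tetracycline, dye-loaded 30–90 min at RT. Antagonism scored against EC80 dopamine challenge given 180 s after compound.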
D1 agonist = agonists of human D1 dopamine receptor; P21728; HEK293 T-REx D1 cells, calcium flux, agonist mode; activation, % at 2 µM; hit rate 1% among 360,000; in the data active = activation above about 30%; also: 0% is about no effect
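Agonism was scored from calcium flux recorded over 180 s (1 read/s) after pintool compound addition, following a 10-cycle baseline. Cells were inducible force-coupled HEK293 TREx D1, plated overnight at 30 C and loaded with no-wash calcium dye.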
DRD3 agonist = activates the human D3 dopamine receptor; D3R DiscoveRx beta-arrestin cells, luminescence, 90 min; max activation, %; P35462; hit rate 0.58% among 410,000; AID 652048; in the data active = max activation above about 30%; also: 0% is about no effect
Target sequence (P35462 whole entry, looked up): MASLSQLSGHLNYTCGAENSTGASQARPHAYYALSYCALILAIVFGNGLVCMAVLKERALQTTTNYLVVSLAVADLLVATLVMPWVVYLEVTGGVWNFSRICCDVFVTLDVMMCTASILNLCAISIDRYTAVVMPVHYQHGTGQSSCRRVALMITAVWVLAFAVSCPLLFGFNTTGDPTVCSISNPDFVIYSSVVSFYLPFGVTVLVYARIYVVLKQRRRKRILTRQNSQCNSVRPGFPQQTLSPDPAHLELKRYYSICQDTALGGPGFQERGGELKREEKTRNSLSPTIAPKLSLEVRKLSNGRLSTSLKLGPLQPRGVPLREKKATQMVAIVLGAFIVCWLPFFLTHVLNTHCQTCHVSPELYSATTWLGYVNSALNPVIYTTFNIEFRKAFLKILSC
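Agonist-mode cell screen: cells plated at 1500/well and incubated overnight at 37 °C, then exposed to library compounds for 90 min at 37 °C. Detection reagent was added for 30–60 min at room temperature, and luminescence was read.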
D1 potentiator = potentiators of human D1 dopamine receptor. P21728. HEK293 TREx D1 cells, calcium flux, dopamine EC20 potentiation. potentiation, % at 10 µM. hit rate 0.036% among 360,000; in the data active = potentiation above about 30%; also: 0% is about no effect
DRD3 antagonist = D3 dopamine receptor (human) antagonism; D3R cells, DiscoveRx beta-arrestin luminescence, antagonist mode; stronger effect = lower value; max response, negative = inhibition, %; hit rate 2.5% among 360,000; AID 652054; in the data active = max response below about -50%; inconclusive = no clear call, values can overlap the other calls; also: % is scaled to controls: 0 for no effect and ±100 for the full control effect
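Cells expressing the human receptor were seeded at 1500 cells/well, incubated overnight at 37 degrees C in 5% CO2, then exposed to library compounds with dopamine controls for 90 minutes at 37 degrees C before luminescent detection.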
* marks the source's active call; other numbers are inactive results; ? = inconclusive; . = no result shown. Only some compounds are listed: those with a hit (about 6% of all), similar ones and a draw of the others.

SMILES | D1 antag | D1 agonist | DRD3 agonist | D1 potentiator | DRD3 antagonist
Cc1cccc(Oc2nc3ccccn3c(=O)c2/C=C(\C#N)C(=O)NC2CCS(=O)(=O)C2)c1 (centres undefined) | 10.3 | 1.2 | 4.3 | -4.8 | 13.4
CCc1ccccc1NC(=O)CSc1nc2c(oc3ccccc32)c(=O)n1C | 10.5 | 0.9 | 7.9 | -5.2 | .
Cc1ccc(NC(=S)NNC(=O)c2nn(C)cc2Cl)cc1 | -10.0 | 1.5 | -2.1 | -3.0 | -53.7*
CC(C)N(C(=O)[C@H]1C[C@H](CC(=O)NCC23CC4CC(CC(C4)C2)C3)C(=O)N2CCc3c([nH]c4ccc(Cl)cc34)[C@]12C)C(C)C | . | . | 37.4* | . | 3.5
CC1CCN(S(=O)(=O)c2ccc3c(c2)N(CC(=O)NCCCN2CCCC(C)C2)C(=O)CO3)CC1 (centres undefined) | 0.0 | 1.8 | -17.8 | 1.1 | -89.0*
Cc1ccc(NC(=O)C(C)N=C2NS(=O)(=O)c3ccccc32)cc1F (centres undefined) | -12.3 | 5.4 | -27.1 | -9.8 | -56.1*
CNC(=S)N1N=C(c2ccc(C)cc2)CC1c1ccc(N(C)C)cc1 (centres undefined) | -9.7 | 36.5* | 1.7 | 0.6 | -11.6
Cn1cccc1CNCc1ccccc1Cl | 22.2 | 0.5 | -31.4 | -6.0 | -64.0*
COc1ccc(CCC(=O)Nc2cccc(Cl)c2)cc1 | -44.9* | 11.0 | 6.4 | -8.3 | -5.4
COc1cccc(NC(=O)CCN2CCN(c3ccccc3F)CC2)c1 | -2.5 | 1.7 | 39.3* | 9.6 | ?
Cc1ccccc1C(=O)Nc1ccnn1C1CCN(C(=O)c2ccoc2)CC1 | -44.5* | 3.6 | -5.6 | -4.7 | 0.9
COc1ccc(Nc2c(-c3ccc(C)o3)nc3cc(C)ccn23)cc1 | 0.4 | 0.2 | -10.7 | 0.9 | .
CCOc1cccc(C(=O)Nc2ccc(NC(=O)c3cc4ccccc4o3)c(OC)c2)c1 | -38.8* | 6.8 | 9.9 | -2.6 | 12.9
C=CCn1c(SCC(=O)N(C)C2CCS(=O)(=O)C2)nnc1-c1ccncc1 (centres undefined) | -0.3 | 0.9 | -1.8 | 1.2 | -54.1*
CC(=O)C1=C(C)NC2=C(C(=O)c3ccccc32)C1c1ccccc1 (centres undefined) | 5.6 | 0.8 | -8.2 | -1.8 | -52.3*
CCOc1ccc(-n2c(SCc3ccccc3)nc3c([nH]c4ccccc43)c2=O)cc1 | -4.6 | 1.1 | -8.7 | 1.4 | .
Cc1ccc(C)c(OCCC(=O)OCC(=O)NCc2ccccc2)c1 | 7.1 | 2.4 | 8.8 | -4.3 | -3.9
CC(C)c1ccc(NC(=O)c2ccc(F)c(S(=O)(=O)N3CCc4ccccc4C3)c2)cc1 | -18.3 | 7.4 | 12.6 | -1.1 | .
O=c1c2cc(Br)ccc2nc(-c2cccc(C(F)(F)F)c2)n1O | 2.8 | 62.1* | 7.9 | 3.6 | ?
O=C(CCC1CCCN(C(=O)c2ccoc2)C1)NCc1ccc(F)c(F)c1 (centres undefined) | 2.4 | 1.5 | 7.9 | -0.3 | 0.0
CCN(CCNC(=O)C1CCN(Cc2nc(-c3ccc(Cl)cc3)oc2C)CC1)c1ccccc1 | -44.8* | 48.2* | -8.2 | -7.0 | -19.0
O=C(NCc1ccccc1)c1nc(S(=O)(=O)Cc2ccccc2)ncc1Cl | -41.1* | 0.5 | 1.4 | -6.0 | -78.4*
O=C(NCc1ccccc1)c1c2c(nc3ccccc13)C(=O)N(C1CCCCC1)C2 | 7.5 | 1.1 | 5.4 | -3.6 | .
CC(=O)O[C@H]1C[C@@H]2CC[C@@H]3[C@H](CC[C@@]4(C)[C@H]3C[C@H](N3CC[N+](C)(C)CC3)[C@@H]4OC(C)=O)[C@@]2(C)C[C@@H]1N1CC[N+](C)(C)CC1 | . | . | 12.3 | . | .
O=C(N/N=C/c1ccc(O)cc1O)C1CC1 | . | . | -1.0 | . | -91.6*
CC1CCCN(CCC(=O)Nc2ccccc2)C1 (centres undefined) | 5.6 | 0.6 | -25.0 | -0.8 | 9.0
O=S(=O)(Nc1cccc(S(=O)(=O)N2CCCCCC2)c1)c1ccccc1 | -7.4 | 10.2 | 32.8* | -2.1 | 2.8
COc1ccc(C(CNC(=O)c2ccc(-c3nc4ccccc4s3)o2)N2CCCC2)cc1 (centres undefined) | -0.6 | 2.0 | -19.7 | 9.8 | -83.4*
CCCCCOc1ccccc1CN1C(=O)C(=O)c2cc(C)ccc21 | 8.2 | 4.0 | -16.5 | -2.8 | .
CC(=O)Nc1ccc(N2CCCC(C)C2)c([N+](=O)[O-])c1 (centres undefined) | 9.6 | -2.2 | -11.8 | -2.1 | -55.1*
